Publication PMC4336329 (PLoS ONE, 2015)
About 14,000 (4.5%) of roughly 310,000 compounds showed an effect of 50% or more. The effect is printed as a negative number. The entries come from a sample that favours strong results as a whole.

Each molecule was assayed against human ether-à-go-go-related gene (hERG) potassium channel (human, UniProt Q12809) (assay: primary screen, population patch clamp on CHO cells stably expressing hERG; higher = less effect of the substance).
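Note: peak tail current of the secondary pulse compared with the same well before compound.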

Sequence of human ether-à-go-go-related gene (hERG) potassium channel (Q12809 whole entry, looked up): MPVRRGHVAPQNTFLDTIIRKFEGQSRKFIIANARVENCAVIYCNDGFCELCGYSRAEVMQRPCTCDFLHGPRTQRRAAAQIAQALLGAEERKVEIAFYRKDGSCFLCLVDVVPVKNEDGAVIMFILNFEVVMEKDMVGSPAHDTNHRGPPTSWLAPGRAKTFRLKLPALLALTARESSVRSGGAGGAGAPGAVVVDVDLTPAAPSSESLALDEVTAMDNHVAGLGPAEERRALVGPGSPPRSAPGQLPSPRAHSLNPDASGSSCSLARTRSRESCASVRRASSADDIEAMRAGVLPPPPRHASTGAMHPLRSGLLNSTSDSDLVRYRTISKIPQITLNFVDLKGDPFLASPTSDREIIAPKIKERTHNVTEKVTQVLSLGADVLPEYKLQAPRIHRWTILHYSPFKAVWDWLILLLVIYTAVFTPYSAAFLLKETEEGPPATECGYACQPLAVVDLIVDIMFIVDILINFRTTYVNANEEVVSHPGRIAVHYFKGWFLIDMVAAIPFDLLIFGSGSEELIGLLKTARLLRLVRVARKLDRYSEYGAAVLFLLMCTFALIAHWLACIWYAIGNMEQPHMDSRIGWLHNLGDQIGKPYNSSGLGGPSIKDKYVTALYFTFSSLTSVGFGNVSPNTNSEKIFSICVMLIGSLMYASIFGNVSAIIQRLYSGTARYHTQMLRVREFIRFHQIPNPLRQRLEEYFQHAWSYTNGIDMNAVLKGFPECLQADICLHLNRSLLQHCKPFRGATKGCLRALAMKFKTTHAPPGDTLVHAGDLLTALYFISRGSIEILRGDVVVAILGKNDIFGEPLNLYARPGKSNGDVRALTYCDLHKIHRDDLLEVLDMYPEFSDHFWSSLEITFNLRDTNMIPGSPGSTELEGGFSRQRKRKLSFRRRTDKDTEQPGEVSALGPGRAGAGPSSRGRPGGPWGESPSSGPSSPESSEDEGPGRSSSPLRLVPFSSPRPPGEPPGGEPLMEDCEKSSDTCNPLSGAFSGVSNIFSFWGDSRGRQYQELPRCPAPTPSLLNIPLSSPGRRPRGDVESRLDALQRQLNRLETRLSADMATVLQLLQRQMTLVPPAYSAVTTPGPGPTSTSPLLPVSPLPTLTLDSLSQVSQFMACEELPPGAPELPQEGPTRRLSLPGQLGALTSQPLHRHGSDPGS

Row | SMILES | hERG current change (%, negative = inhibition) at 10uM [%]
1 | CCN1CCN(CCn2c(=S)[nH]c3ccccc3c2=O)CC1 | -10.5
2 | Cc1csc(=O)n1CC(=O)OCC(=O)c1c(N)n(CC(C)C)c(=O)n(C)c1=O | -10.7
3 | COc1cccc(NC(=O)CN(C)C(=O)c2ccc3c(c2)CC(c2ccccc2)OC3=O)c1 (stereo not shown) | -66.9
4 | COC(=O)c1nnn(CC(=O)NC(=O)Nc2cccc(Cl)c2C)c1C(=O)OC | -0.536
5 | OCCC1CN(Cc2cc(F)ccc2-n2cccn2)CCN1Cc1ccc(F)cc1 (stereo not shown) | -62.5
6 | O=C(c1ccc(S(=O)(=O)N2CCCC2)cc1)N1CCN(Cc2ccc3c(c2)OCO3)CC1 | -28
7 | COc1cc(CNc2ccccc2SC)ccc1O | 12.8
8 | O=C(Nc1cccc(-c2ccc(F)cc2)c1)C1CCCN(Cc2cccnc2)C1 (stereo not shown) | -60.2
9 | NC(=O)C1=C[C@@H](c2coc3ccccc3c2=O)C[C@@H](OCc2ccc(CO)cc2)O1 | -31
10 | Cc1c(C)n(CCc2ccccc2)c2ncnc(NCCCO)c12 | -40.1
11 | COc1ccc(NC(=S)N(CCN(C)C)C(C)c2ccco2)cc1 (stereo not shown) | -16.6
12 | COc1cc(C#N)ccc1OCC(=O)Nc1ccc(C)c(S(=O)(=O)N2CCOCC2)c1 | -36.1
13 | Cc1ccc(OC(C)C(=O)N2CC(=O)Nc3ccccc32)cc1 (stereo not shown) | -67.7
14 | Cn1cccc1/C=C1\SC(=S)N(CC(=O)O)C1=O | 1.83
15 | C=CCOC(=O)C1=C[C@@H](c2ccc(Br)cc2)[C@H](CCCO)[C@@H](OCC)O1 | -22.6
16 | COc1ccc(CN2CCN(C3CCC3)CC2CCO)c(C)c1C (stereo not shown) | 0.432
17 | Cl.OC(CN1C2=NCCCN2c2ccccc21)c1ccc(Cl)cc1 (stereo not shown) | -75.9
18 | CC(=O)N(CC(=O)O)c1ccccc1 | 10.5
19 | O=C(NCc1cccc(C(F)(F)F)c1)C1CCCN(c2ncccn2)C1 (stereo not shown) | -37.1
20 | CCCCOc1ccc(CSc2nnc(C)n2N)cc1[N+](=O)[O-] | -31.5

Row | SMILES | hERG current change (%, negative = inhibition) at 10uM [%]
21 | COc1cc(C(CCN2CCCC2)c2c(OC)cc(OC)c3c(C)cc(=O)oc23)cc(OC)c1OC (stereo not shown) | -75.5
22 | O=C(Nc1nc(-c2ccc(Cl)cc2Cl)cs1)c1ccc(OCC2CCCO2)cc1 (stereo not shown) | 6.82
23 | CN(C)C(=O)CCC(=O)N1CCCC(N2CCN(c3cccc(C(F)(F)F)c3)CC2)C1 (stereo not shown) | -12.3
24 | Fc1ccc(NC(=S)Nc2ccccc2OC(F)F)cc1Cl | 9.18
25 | CCN1CCN(c2ccc(S(=O)(=O)N3CCOCC3)cc2NC(=O)c2ccc(Cl)s2)CC1 | -57.1
26 | O=C(CCNC(=O)c1ccc([N+](=O)[O-])cc1)Nc1cc(Cl)ccc1N1CCOCC1 | -69.9
27 | COc1ccc(CCN2C(=O)CC(N3CCN(C/C=C/c4ccccc4)CC3)C2=O)cc1OC (stereo not shown) | -43.9
28 | COc1ccc(C2N(C(=O)c3ccccc3)CCN2C(=O)c2ccc(C)cc2)cc1 (stereo not shown) | -24.9
29 | CCOc1ccc(Nc2ncnc3c2cnn3C)cc1 | -16.6
30 | C=CCNC(=O)/C(C#N)=C/c1c(C)nn(-c2ccccc2)c1Cl | -20
31 | O=C(c1ccccc1)c1ccccc1N/C=C/c1nnnn1-c1ccccc1 | 1.11
32 | COc1ccccc1N1CCN(C2CCCN(Cc3ccccc3OCCO)C2)CC1 (stereo not shown) | -25.5
33 | CCCCN1C(=O)c2ccc(C(=O)Nc3ccc(S(=O)(=O)N(C)C)cc3)cc2C1=O | -0.448
34 | Cc1cc(/C(O)=C2\C(=O)C(=O)N(CCN(C)C)C2c2ccncc2)ccc1OCc1ccccc1 (stereo not shown) | 3.21
35 | CCCN1CCN(C(c2cc3cc(OCC)ccc3[nH]c2=O)c2nnnn2C2CCCCC2)CC1 (stereo not shown) | -46.4
36 | Cn1nnnc1SCCNCc1ccccc1OCc1ccccc1 | -9.36
37 | Cc1ccc(S(=O)(=O)NCc2n[nH]c(=S)n2C)cc1 | 21
38 | Cc1csc2ncnc(NCCc3ccccn3)c12 | -22.4
39 | O=S(=O)(c1ccc(N2CCN(Cc3ccc4c(c3)OCO4)CC2)nc1)N1CCOCC1 | -32.1
40 | Cc1ccc(S(=O)(=O)N/N=C/c2cccs2)cc1 | 9.65

Row | SMILES | hERG current change (%, negative = inhibition) at 10uM [%]
41 | O=c1[nH]c2ccccc2c(O)c1-[n+]1ccccc1.[Cl-] | 22.5
42 | Cc1ccccc1C(=O)NNC(=O)/C=C\C(=O)O | -11.1
43 | CC(Cl)C(=O)Nc1cc(C(F)(F)F)ccc1N1CCOCC1 (stereo not shown) | 2.38
44 | Cc1cc([N+](=O)[O-])nn1CC(=O)N(C)C1CCCCC1 | -18.6
45 | COc1ccc(C2CC(c3ccccc3)=NN2S(=O)(=O)c2ccccc2)cc1 (stereo not shown) | 14.8
46 | CN1C(C(=O)NCc2cccc(Br)c2)CC2Cn3c(nc4ccccc43)C21 (stereo not shown) | -67.7
47 | O=C(O)CCn1c(=S)oc2ccccc21 | -0.618
48 | N#Cc1nc(COc2ccccc2Cl)oc1NCc1ccc(F)cc1 | 0.159
49 | Cc1ccc(CN2CCN(Cc3cccn3-c3ccccn3)CC2CCO)o1 (stereo not shown) | -66.1
50 | c1ccc(-c2ncc(CN3CCN(c4ccccn4)CC3)[nH]2)cc1 | -14.1
51 | O=C(CSc1nnc2c(Cl)cc(C(F)(F)F)cn12)N(Cc1ccccc1)Cc1ccccc1 | -28.6
52 | CCCCC(=O)Nc1c(O)c2ccccc2[nH]c1=O | -0.31
53 | COc1ccc(N2CCN(CCCNC(=O)c3ccc(CS(=O)(=O)c4ccc(Cl)cc4)o3)CC2)cc1 | -77.1
54 | O=C(Nc1ccc(S(=O)(=O)Nc2ncccn2)cc1)c1cccc(Br)c1 | 16.5
55 | CN(C)CCCN=Cc1c(O)n(Cc2ccc3c(c2)OCO3)c(=O)c2ccccc12 | -49.1
56 | CCNc1nc(NCC)nc(SCCOC(=O)Nc2ccccc2)n1 | -71
57 | CC(C)(C)c1cnnn1-c1ccc([N+](=O)[O-])cc1 | -8.46
58 | Cn1ncc2c(NNC(=O)c3ccccc3Cl)ncnc21 | 10.1
